The values that follow come from PubChem BioAssay (NCI).

Test systems include SK-MEL-2 melanoma; SN12C renal; UO-31 renal; TK-10 renal; ACHN renal; CAKI-1 renal; A498 renal; CCRF-CEM leukemia; EKVX NSCLC; MOLT-4 leukemia.
Assay in all cases: NCI-60 one-dose screen, 48 h (100 = growth as untreated, 0 = no growth, -100 = all killed)
Holding throughout (conditions): 10 µM

SMILES strings stand for the structures. This is part of a sample that, as a whole, favours compounds with a hit. Of some 83,000 tested, about 20% had one in any assay.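 Interpretation: 100, growth as untreated; towards 0, rising growth inhibition; 0, no net growth; 0 to -100, cell death. Compounds scoring below 10 were considered active.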 Values without a mark were called inactive. Active and inactive are the calls of the source.

With `CCCCCCCC/C=C/CCCCCCCCC1=NCCN1CCO`, the growth in the test with SK-MEL-2 melanoma was 95.1%; in the test on SN12C renal, 64.1%; in the test with UO-31 renal it was 38.5%; in the test with TK-10 renal, 124%; in the test with ACHN renal it was 58.7%; with CAKI-1 renal, 80.5%. Besides, the growth in the test on A498 renal is 84.7%; in the test with CCRF-CEM leukemia, 19.7%.

On to `Cc1ccc(-n2c(-c3cc4c([nH]c5ccccc54)c(-c4cccc(O)c4)n3)n[nH]c2=S)cc1`, for which the growth in the test with SK-MEL-2 melanoma was -48.1% (active); in the test with EKVX NSCLC, 19.4%; with UO-31 renal it was 30.9%; in the test on TK-10 renal, 24.9%; in the test on ACHN renal, 32.6%; in the test with CAKI-1 renal, 7.33% (active). The values for the growth in the test on CCRF-CEM leukemia and in the test with MOLT-4 leukemia were 7.56% (active) and 0.747% (active), respectively.

With `COCCOC(=O)NC(=O)Nc1ccc(C(=O)c2ccc(Cl)cc2)cc1`, the growth is 27.6% in the test with SK-MEL-2 melanoma; 31.4% in the test with EKVX NSCLC; 40.3% with UO-31 renal; 42.7% with ACHN renal; 32.8% in the test with CAKI-1 renal; 19.3% in the test with A498 renal. Moreover, the growth in the test with CCRF-CEM leukemia was 18.5%; in the test on MOLT-4 leukemia it was 32.7%.

For the compound `COc1ccc(-c2nnc(SCC(=O)c3ccccc3)o2)cc1`, the growth was 95.6% with SK-MEL-2 melanoma; 97.9% in the test with EKVX NSCLC; 99.4% with UO-31 renal; 89.1% in the test with TK-10 renal; 97.5% in the test with ACHN renal; 94.7% with CAKI-1 renal. In addition, the results for the growth in the test on CCRF-CEM leukemia and in the test with MOLT-4 leukemia were 59.5% and 95.2%, respectively.

For `O=c1[nH]c(=O)n(C2C[C@@H](O)[C@@H](CO)O2)cc1F` (stereo partly drawn), the growth is 57.3% in the test on SK-MEL-2 melanoma; 70.7% with EKVX NSCLC; 10.5% in the test on UO-31 renal; 35.5% with TK-10 renal; 31.6% in the test on CAKI-1 renal; 15.8% in the test on A498 renal. The growth in the test with CCRF-CEM leukemia is 29.1%; in the test with MOLT-4 leukemia, 32.5%.

Regarding `CS(=O)(=O)Nc1ccc(Nc2c3ccccc3nc3cc(Cl)ccc23)cc1`, the growth is 74.1% in the test on SK-MEL-2 melanoma; 13.9% in the test on SN12C renal; 0.84% (active) in the test on UO-31 renal; 55% in the test on TK-10 renal; 9.36% (active) in the test with ACHN renal; 6.38% (active) with CAKI-1 renal. Besides, the results for the growth in the test on A498 renal and with CCRF-CEM leukemia were 48.5% and 7.94% (active), respectively.

In the case of `CCOC(=O)Nc1ccc2c(c1)C(=O)N(CCOC)c1ccccc1O2`, the growth was 39.9% in the test on SK-MEL-2 melanoma; 45.4% in the test on EKVX NSCLC; 62.2% with UO-31 renal; 48.1% with ACHN renal; 38.7% with CAKI-1 renal; 4.67% (active) with A498 renal. The values for the growth with CCRF-CEM leukemia and in the test on MOLT-4 leukemia were 20.6% and 35%, respectively.

With `O=C(Nc1cccc(Cl)c1)OCC(COC(=O)Nc1cccc(Cl)c1)(COC(=O)Nc1cccc(Cl)c1)[N+](=O)[O-]`, the growth is 49.7% in the test with SK-MEL-2 melanoma; 28.3% in the test on EKVX NSCLC; 30.9% with UO-31 renal; 39.8% with ACHN renal; 49.8% in the test with CAKI-1 renal; 21.1% with A498 renal. The growth in the test on CCRF-CEM leukemia was 21.4%; with MOLT-4 leukemia, 4.15% (active).

`CC(C)C[C@H](NC(=O)Cn1ccc2ccccc2c1=O)B(O)O`: the growth in the test with SK-MEL-2 melanoma is 63.5%; in the test on SN12C renal it was 75.8%; with UO-31 renal it was 50.6%; with TK-10 renal it was 11.7%; with ACHN renal, 29.1%; in the test on CAKI-1 renal, 40.6%. The growth was 30.1% in the test on A498 renal, 15.2% in the test with CCRF-CEM leukemia and 9.94% (active) in the test on MOLT-4 leukemia.

Turning to `O=c1oc2cc(OS(=O)(=O)C3CC3)ccc2c2c1CCCCCC2`, the growth was 103% in the test on SK-MEL-2 melanoma; 82.8% with SN12C renal; 83.4% with UO-31 renal; 121% in the test on TK-10 renal; 82.1% in the test with ACHN renal; 79.4% with CAKI-1 renal. The growth with A498 renal was 63.8%; in the test with CCRF-CEM leukemia, 64.4%.

As to `C/C(=N\NC(=S)N1CCCC1)c1ccccn1`, the growth in the test on SK-MEL-2 melanoma was 13.8%; in the test with SN12C renal, 14.3%; in the test on UO-31 renal, -3.72% (active); in the test on TK-10 renal, 28.5%; with ACHN renal, 15.5%; in the test on CAKI-1 renal, 6.32% (active). For the same compound, the growth in the test on A498 renal was -5.14% (active); in the test with CCRF-CEM leukemia, 0.145% (active); in the test with MOLT-4 leukemia it was 3.06% (active).

Turning to `CNCCCNCCCN1C(=O)c2ccc3c4c(ccc(c24)C1=O)C(=O)N(CCCNCc1ccccc1OC)C3=O`, the growth with SK-MEL-2 melanoma was -49.9% (active); in the test on SN12C renal, 2.51% (active); in the test on UO-31 renal, 18.2%; in the test with TK-10 renal it was -14% (active); in the test on ACHN renal, 16.6%; in the test with CAKI-1 renal it was 24.6%. Further, the growth is 28.8% in the test with A498 renal, 4.62% (active) in the test on CCRF-CEM leukemia and -23.8% (active) in the test with MOLT-4 leukemia.

Regarding `CC1(C)CNC(=O)N1`, the growth was 98.8% with SK-MEL-2 melanoma; 96% in the test on EKVX NSCLC; 87.7% in the test with UO-31 renal; 110% with ACHN renal; 97.1% in the test on CAKI-1 renal; 95.5% in the test on A498 renal. For the same compound, the results for the growth with CCRF-CEM leukemia and in the test with MOLT-4 leukemia were 95.4% and 101%, respectively.

As for `CCCCCCCCCCN=C(c1ccc(N(C)C)cc1)c1ccc(N(C)C)cc1`, the growth with SK-MEL-2 melanoma was 23.3%; in the test with EKVX NSCLC it was 29.3%; with UO-31 renal, 52.8%; in the test with ACHN renal, 43.3%; with CAKI-1 renal, 35.7%; in the test with A498 renal, -9.41% (active). Moreover, the growth with CCRF-CEM leukemia is 28.1%.

Take `O=C1/C(=C/c2ccc(O)cc2)Oc2ccc(Cl)cc21`: the growth in the test on SK-MEL-2 melanoma is 109%; in the test with SN12C renal it was 84.6%; in the test with UO-31 renal, 38.5%; in the test with TK-10 renal it was 117%; in the test with ACHN renal it was 95.4%; with CAKI-1 renal it was 77.1%. Besides, the growth in the test with A498 renal was 125%; in the test with CCRF-CEM leukemia, 88.2%.

For the compound `CS(=O)(=O)Nc1ccc([N+](=O)[O-])cc1Oc1ccccc1`, the growth in the test on SK-MEL-2 melanoma is 125%; in the test on EKVX NSCLC, 87.6%; in the test on UO-31 renal, 81.5%; in the test on TK-10 renal it was 117%; in the test with CAKI-1 renal it was 78.7%; in the test on A498 renal, 92%. Also, the growth with CCRF-CEM leukemia is 85.5%; with MOLT-4 leukemia it was 84.8%.

For `O=C(O)c1ccc(CNc2ccc(C(=O)CCl)cc2)cc1`, the growth with SK-MEL-2 melanoma is 96.6%; with SN12C renal, 99.3%; in the test on UO-31 renal, 106%; in the test with TK-10 renal, 104%; in the test on ACHN renal it was 99.3%; in the test with CAKI-1 renal, 86.7%. In addition, the growth in the test with A498 renal is 61.4%; with CCRF-CEM leukemia, 48.7%.
